# Assay results taken from the supplement of paper PMC10037445.
# Values joined by “and” are separate entries in the source; they are usually repeats but may differ in a detail not shown here. Equal values may be shown once. In all, about 2,900 compounds were measured (“NF-kB SEAP reporter activity, fold change vs agonist alone”: median about 0.99, highest 2% from about 2.6 on). For the sample, the highest values were picked, then their nearest neighbours and some compounds at random.
# Key:
# RAW-Dual [1] = test: NF-kB SEAP reporter activity, fold change vs agonist alone; cytotoxicity flag (confluency mask): not cytotoxic; higher = enhanced NF-kB activity
# How it was run: (§1)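 Supernatant from RAW-Dual macrophages was read after 20 hours for IRF by QuantiLuc luminescence and for NF-κB by QuantiBlue absorbance at 620 nm. The cells (50,000 cells/well in DMEM, 384-well plates, 37 °C, 5% CO2) had received 50 nL of library stock by pin tool and, 1 h later, a PRR agonist. Reporter activity is expressed relative to agonist-alone wells as fold change, and wells were flagged cytotoxic if IncuCyte confluency was under 70% of agonist controls in both mask sets.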
# RAW-Dual [2] = test: NF-kB SEAP reporter activity, fold change vs agonist alone; higher = enhanced NF-kB activity
# How it was run: as §1
# RAW-Dual [3] = test: NF-kB SEAP reporter activity, fold change vs agonist alone; cytotoxicity flag (confluency mask): cytotoxic (confluency <70% of control); higher = enhanced NF-kB activity
# How it was run: as §1
# [4] = agonist: ODN 1826 (TLR9) 0.5 ug/mL
# [5] = agonist: Pam2CSK4 (TLR2/6) 0.1 ug/mL
# [6] = agonist: Pam3CSK4 (TLR2/1) 0.1 ug/mL
# [7] = library stock concentration (final ~1000-fold dilution): 10 mM, cytotoxicity flag (confluency mask): not cytotoxic, agonist: MPLA (TLR4) […]
# [8] = library stock concentration (final ~1000-fold dilution): 10 mM, cytotoxicity flag (confluency mask): not cytotoxic, agonist: Imiquimod (TLR7) […]
# [9] = library stock concentration (final ~1000-fold dilution): 10 mM water, cytotoxicity flag (confluency mask): not cytotoxic, agonist: Imiquimod (TLR7) […]
# [10] = library stock concentration (final ~1000-fold dilution): 10 mM water, cytotoxicity flag (confluency mask): not cytotoxic, agonist: MPLA (TLR4) […]
compound,measurement,setting,value
CC1(C)SC2CC(=O)N2C1C(=O)OCOC(=O)C1N2C(=O)C(NC(=O)C(N)c3ccccc3)C2S(=O)(=O)C1(C)C.Cc1ccc(S(=O)(=O)O)cc1 (stereo unspecified) (library stock concentration (final ~1000-fold dilution): 10 mM),NF-kB SEAP reporter activity,RAW-Dual [1]; agonist: LPS (TLR4) 0.1 ug/mL,1.26
same,NF-kB SEAP reporter activity,RAW-Dual [1]; [4],0.797
same,NF-kB SEAP reporter activity,RAW-Dual [1]; [5],1.02
same,NF-kB SEAP reporter activity,RAW-Dual [1]; [6],0.873
CC1(C)SC2CC(=O)N2C1C(=O)OCOC(=O)C1N2C(=O)C(NC(=O)C(N)c3ccccc3)C2S(=O)(=O)C1(C)C.Cc1ccc(S(=O)(=O)O)cc1 (stereo unspecified),NF-kB SEAP reporter activity,RAW-Dual [2]; [7],1.02
CN1C(CC(=O)c2ccccc2)CCCC1CC(O)c1ccccc1.Cl (stereo unspecified),NF-kB SEAP reporter activity,RAW-Dual [2]; [8],0.779
same,NF-kB SEAP reporter activity,RAW-Dual [2]; [7],0.909
CN1C(CC(=O)c2ccccc2)CCCC1CC(O)c1ccccc1.Cl (stereo unspecified) (library stock concentration (final ~1000-fold dilution): 10 mM),NF-kB SEAP reporter activity,RAW-Dual [1]; agonist: LPS (TLR4) 0.1 ug/mL,1.18
same,NF-kB SEAP reporter activity,RAW-Dual [1]; [4],0.669
same,NF-kB SEAP reporter activity,RAW-Dual [1]; [5],0.9
same,NF-kB SEAP reporter activity,RAW-Dual [1]; [6],1.15
O=C(O)CN(CC(=O)O)c1ccccc1OCCOc1ccccc1N(CC(=O)O)CC(=O)O (library stock concentration (final ~1000-fold dilution): 10 mM),NF-kB SEAP reporter activity,RAW-Dual [1]; agonist: LPS (TLR4) 0.1 ug/mL,1
same,NF-kB SEAP reporter activity,RAW-Dual [1]; [4],0.989
same,NF-kB SEAP reporter activity,RAW-Dual [1]; [5],1.04
same,NF-kB SEAP reporter activity,RAW-Dual [1]; [6],0.872
O=C(O)CN(CC(=O)O)c1ccccc1OCCOc1ccccc1N(CC(=O)O)CC(=O)O,NF-kB SEAP reporter activity,RAW-Dual [2]; [8],0.994
same,NF-kB SEAP reporter activity,RAW-Dual [2]; [7],1.01
CN1C2=C3N=c4ccccc4=C3CCN2C(=O)c2ccccc21.Cl,NF-kB SEAP reporter activity,RAW-Dual [2]; [8],0.969
same,NF-kB SEAP reporter activity,RAW-Dual [2]; [7],0.999
CN1C2=C3N=c4ccccc4=C3CCN2C(=O)c2ccccc21.Cl (library stock concentration (final ~1000-fold dilution): 10 mM),NF-kB SEAP reporter activity,RAW-Dual [1]; agonist: LPS (TLR4) 0.1 ug/mL,1.21
same,NF-kB SEAP reporter activity,RAW-Dual [1]; [4],0.594
same,NF-kB SEAP reporter activity,RAW-Dual [1]; [5],1.28
same,NF-kB SEAP reporter activity,RAW-Dual [1]; [6],1.1
CCS(=O)(=O)N1CC(CC#N)(n2cc(-c3ncnc4[nH]ccc34)cn2)C1 (library stock concentration (final ~1000-fold dilution): 10 mM),NF-kB SEAP reporter activity,RAW-Dual [1]; agonist: LPS (TLR4) 0.1 ug/mL,1.65 and 0.788
same,NF-kB SEAP reporter activity,RAW-Dual [1]; [4],1.96 and 2.12
same,NF-kB SEAP reporter activity,RAW-Dual [1]; [5],1.19 and 1.64
same,NF-kB SEAP reporter activity,RAW-Dual [1]; [6],1.77 and 2.42
N#CCC1(n2cc(-c3ncnc4[nH]ccc34)cn2)CN(C2CCN(C(=O)c3ccnc(C(F)(F)F)c3F)CC2)C1 (library stock concentration (final ~1000-fold dilution): 10 mM),NF-kB SEAP reporter activity,RAW-Dual [1]; agonist: LPS (TLR4) 0.1 ug/mL,0.591
same,NF-kB SEAP reporter activity,RAW-Dual [1]; [4],1.09
same,NF-kB SEAP reporter activity,RAW-Dual [1]; [5],1.11
same,NF-kB SEAP reporter activity,RAW-Dual [1]; [6],1.03
N#CCC1(n2cc(-c3ncnc4[nH]ccc34)cn2)CN(C2CCN(C(=O)c3ccnc(C(F)(F)F)c3F)CC2)C1,NF-kB SEAP reporter activity,RAW-Dual [2]; [8],0.89
same,NF-kB SEAP reporter activity,RAW-Dual [2]; [7],0.922
N#CCC(C1CCCC1)n1cc(-c2ncnc3[nH]ccc23)cn1 (stereo unspecified) (library stock concentration (final ~1000-fold dilution): 10 mM),NF-kB SEAP reporter activity,RAW-Dual [1]; agonist: LPS (TLR4) 0.1 ug/mL,0.995 and 0.96 and 0.998
same,NF-kB SEAP reporter activity,RAW-Dual [1]; [4],2.7 and 1.88 and 2.86
same,NF-kB SEAP reporter activity,RAW-Dual [1]; [5],1.81 and 1.49 and 1.69
same,NF-kB SEAP reporter activity,RAW-Dual [1]; [6],2.14 and 2.16 and 2.67
CC(C)(C)N.CCCC(NC(C)C(=O)N1C(C(=O)O)CC2CCCCC21)C(=O)OCC (stereo unspecified),NF-kB SEAP reporter activity,RAW-Dual [2]; [9],0.909
same,NF-kB SEAP reporter activity,RAW-Dual [2]; [10],1.04
CC(C)(C)N.CCCC(NC(C)C(=O)N1C(C(=O)O)CC2CCCCC21)C(=O)OCC (stereo unspecified) (library stock concentration (final ~1000-fold dilution): 10 mM water),NF-kB SEAP reporter activity,RAW-Dual [1]; agonist: LPS (TLR4) 0.1 ug/mL,1.05
same,NF-kB SEAP reporter activity,RAW-Dual [1]; [4],1.13
same,NF-kB SEAP reporter activity,RAW-Dual [1]; [5],1.17
same,NF-kB SEAP reporter activity,RAW-Dual [1]; [6],1.02
CC(C)(C)Cn1c(N)nc2ccc(-c3[nH]c(C(C)(C)C)nc3-c3ccc(F)cc3)nc21.CS(=O)(=O)O.CS(=O)(=O)O,NF-kB SEAP reporter activity,RAW-Dual [2]; [9],0.303
same,NF-kB SEAP reporter activity,RAW-Dual [2]; [10],0.892
CC(C)(C)Cn1c(N)nc2ccc(-c3[nH]c(C(C)(C)C)nc3-c3ccc(F)cc3)nc21.CS(=O)(=O)O.CS(=O)(=O)O (library stock concentration (final ~1000-fold dilution): 10 mM water),NF-kB SEAP reporter activity,RAW-Dual [1]; agonist: LPS (TLR4) 0.1 ug/mL,1.03
same,NF-kB SEAP reporter activity,RAW-Dual [1]; [4],0.512
same,NF-kB SEAP reporter activity,RAW-Dual [1]; [5],0.242
same,NF-kB SEAP reporter activity,RAW-Dual [1]; [6],0.506
C1=CCOCc2cc(ccc2OCCN2CCCC2)Nc2nccc(n2)-c2cccc(c2)COC1,NF-kB SEAP reporter activity,"RAW-Dual [2]; library stock concentration (final ~1000-fold dilution): 10 mM, cytotoxicity flag (confluency mask): cytotoxic (confluency <70% of control), agonist: Imiquimod (TLR7) […]",1.52
same,NF-kB SEAP reporter activity,"RAW-Dual [2]; library stock concentration (final ~1000-fold dilution): 10 mM, cytotoxicity flag (confluency mask): cytotoxic (confluency <70% of control), agonist: MPLA (TLR4) […]",0.838
C1=CCOCc2cc(ccc2OCCN2CCCC2)Nc2nccc(n2)-c2cccc(c2)COC1 (library stock concentration (final ~1000-fold dilution): 10 mM),NF-kB SEAP reporter activity,RAW-Dual [3]; agonist: LPS (TLR4) 0.1 ug/mL,0.498
same,NF-kB SEAP reporter activity,RAW-Dual [3]; [4],0.245
same,NF-kB SEAP reporter activity,RAW-Dual [3]; [5],0.176
same,NF-kB SEAP reporter activity,RAW-Dual [3]; [6],0.256
CC(C)n1cc(-c2ccc3c(c2)N(C)CC3)c2c(NS(=O)(=O)c3ccn(C)n3)ccnc21,NF-kB SEAP reporter activity,RAW-Dual [2]; [8],0.948
same,NF-kB SEAP reporter activity,RAW-Dual [2]; [7],1.02
CC(C)n1cc(-c2ccc3c(c2)N(C)CC3)c2c(NS(=O)(=O)c3ccn(C)n3)ccnc21 (library stock concentration (final ~1000-fold dilution): 10 mM),NF-kB SEAP reporter activity,RAW-Dual [1]; agonist: LPS (TLR4) 0.1 ug/mL,1.25
same,NF-kB SEAP reporter activity,RAW-Dual [1]; [4],1.12
same,NF-kB SEAP reporter activity,RAW-Dual [1]; [5],1.14
same,NF-kB SEAP reporter activity,RAW-Dual [1]; [6],1.07
O=C1c2c(O)cc(O)cc2OC(c2cc(O)c(O)c(O)c2)C1O (stereo unspecified),NF-kB SEAP reporter activity,RAW-Dual [2]; [8],0.946
same,NF-kB SEAP reporter activity,RAW-Dual [2]; [7],1.07
O=C1c2c(O)cc(O)cc2OC(c2cc(O)c(O)c(O)c2)C1O (stereo unspecified) (library stock concentration (final ~1000-fold dilution): 10 mM),NF-kB SEAP reporter activity,RAW-Dual [1]; agonist: LPS (TLR4) 0.1 ug/mL,0.954
same,NF-kB SEAP reporter activity,RAW-Dual [1]; [4],1.02
same,NF-kB SEAP reporter activity,RAW-Dual [1]; [5],0.798
same,NF-kB SEAP reporter activity,RAW-Dual [1]; [6],0.657
CC(C)(C)NC(=O)c1cncn1C1CCN(c2ccc(-c3nnc(C(F)(F)F)o3)cn2)CC1 (library stock concentration (final ~1000-fold dilution): 10 mM),NF-kB SEAP reporter activity,RAW-Dual [1]; agonist: LPS (TLR4) 0.1 ug/mL,6.27
same,NF-kB SEAP reporter activity,RAW-Dual [1]; [4],3.15
same,NF-kB SEAP reporter activity,RAW-Dual [1]; [5],1.66
same,NF-kB SEAP reporter activity,RAW-Dual [1]; [6],2.84
